Data reported in article PMC7862700, “An all-to-all approach to the identification of sequence-specific readers for epigenetic DNA modifications on cytosine”.

Columns and labels:
Experiment in all cases: DAPPL (digital affinity profiling via proximity ligation, sequencing); 10 mM Tris-HCl pH 7.5, 50 mM NaCl, 1 mM DTT, 4% glycerol, room temperature, 30 min; GST-TFs on glutathione beads, 16-mer random dsDNA library, 0.1% formaldehyde crosslink after washing; high values mean tight binding
Settings in all cases: protein: recombinant; tags: N-terminal GST; dsDNA, one strand shown
FLI1 = target: T1, FLI1 (Homo sapiens, UniProt Q01543 1-452)
T1 sequence: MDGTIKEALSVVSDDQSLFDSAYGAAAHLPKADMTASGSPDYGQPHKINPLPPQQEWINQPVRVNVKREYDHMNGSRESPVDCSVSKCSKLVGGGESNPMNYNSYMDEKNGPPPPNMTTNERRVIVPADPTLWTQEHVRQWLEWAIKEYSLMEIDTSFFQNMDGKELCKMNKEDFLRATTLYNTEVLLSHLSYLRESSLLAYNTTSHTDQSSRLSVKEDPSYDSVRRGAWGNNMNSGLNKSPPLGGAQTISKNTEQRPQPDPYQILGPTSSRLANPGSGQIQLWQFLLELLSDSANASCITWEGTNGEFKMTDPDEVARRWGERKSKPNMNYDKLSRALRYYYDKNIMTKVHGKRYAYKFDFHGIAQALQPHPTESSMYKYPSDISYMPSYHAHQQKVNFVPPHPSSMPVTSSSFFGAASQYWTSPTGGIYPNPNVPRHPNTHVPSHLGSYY
Method in brief: (§1)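 Binding signal is defined as a hexamer's read frequency for one factor over its frequency for the tag-only sample. To obtain reads, GST-fused human transcription factors were expressed in yeast, captured on glutathione beads, barcoded with DNA and pooled with that sample. Pools met 200 nmole of a 16-mer random double-stranded DNA library in Tris/NaCl/DTT/glycerol buffer for 30 min at room temperature before washing, 0.1% formaldehyde crosslinking, proximity ligation (BsaI/T4 ligase, 1 h, 37 °C), PCR and Illumina NextSeq500 sequencing.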

ELK1 = target: T2, ELK1 (Homo sapiens, UniProt P19419 1-428)
T2 sequence: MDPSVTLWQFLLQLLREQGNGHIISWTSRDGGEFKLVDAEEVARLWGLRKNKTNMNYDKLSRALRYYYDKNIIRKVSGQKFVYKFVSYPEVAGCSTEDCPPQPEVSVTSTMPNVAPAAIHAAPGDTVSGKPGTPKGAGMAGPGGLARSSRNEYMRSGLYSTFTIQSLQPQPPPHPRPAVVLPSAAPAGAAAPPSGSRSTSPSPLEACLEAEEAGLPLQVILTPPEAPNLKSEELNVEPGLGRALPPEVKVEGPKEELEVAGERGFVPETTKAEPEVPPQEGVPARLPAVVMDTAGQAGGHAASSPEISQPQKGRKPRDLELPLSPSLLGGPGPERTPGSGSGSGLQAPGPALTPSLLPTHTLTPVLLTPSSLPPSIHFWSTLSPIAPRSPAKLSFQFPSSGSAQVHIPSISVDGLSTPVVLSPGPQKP
Method in brief: as §1

GABPA = target: T3, GABPA (Homo sapiens, UniProt Q06546 1-454)
T3 sequence: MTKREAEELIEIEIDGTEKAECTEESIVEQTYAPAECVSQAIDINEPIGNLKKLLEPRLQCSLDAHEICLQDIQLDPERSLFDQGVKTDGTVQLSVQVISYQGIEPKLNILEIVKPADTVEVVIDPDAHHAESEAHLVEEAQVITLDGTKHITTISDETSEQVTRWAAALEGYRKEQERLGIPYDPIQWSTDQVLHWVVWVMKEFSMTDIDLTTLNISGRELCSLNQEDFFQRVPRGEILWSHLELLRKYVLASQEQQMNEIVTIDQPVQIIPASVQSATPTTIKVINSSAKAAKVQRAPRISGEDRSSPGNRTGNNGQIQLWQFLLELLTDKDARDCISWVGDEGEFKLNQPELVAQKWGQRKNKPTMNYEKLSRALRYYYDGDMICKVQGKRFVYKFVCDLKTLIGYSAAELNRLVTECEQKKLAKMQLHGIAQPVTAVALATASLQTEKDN
Method in brief: as §1

ERG = target: T4, ERG (Homo sapiens, UniProt P11308 1-479)
T4 sequence: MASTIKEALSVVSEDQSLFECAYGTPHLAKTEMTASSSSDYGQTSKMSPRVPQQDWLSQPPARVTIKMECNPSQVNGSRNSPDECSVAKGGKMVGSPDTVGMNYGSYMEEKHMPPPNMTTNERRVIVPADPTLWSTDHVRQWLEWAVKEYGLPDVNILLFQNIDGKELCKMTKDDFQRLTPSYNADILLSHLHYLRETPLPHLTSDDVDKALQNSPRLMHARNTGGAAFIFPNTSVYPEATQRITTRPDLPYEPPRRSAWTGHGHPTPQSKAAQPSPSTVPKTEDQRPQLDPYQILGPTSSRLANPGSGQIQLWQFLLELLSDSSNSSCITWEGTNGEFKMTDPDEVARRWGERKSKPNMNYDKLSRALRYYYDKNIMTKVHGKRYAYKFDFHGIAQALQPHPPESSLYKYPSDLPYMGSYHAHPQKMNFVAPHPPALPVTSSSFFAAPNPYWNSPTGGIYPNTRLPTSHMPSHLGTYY
Method in brief: as §1

ELF1 = ELF1 (Homo sapiens, UniProt P32519 1-619)
Chain of ELF1 (P32519 whole entry): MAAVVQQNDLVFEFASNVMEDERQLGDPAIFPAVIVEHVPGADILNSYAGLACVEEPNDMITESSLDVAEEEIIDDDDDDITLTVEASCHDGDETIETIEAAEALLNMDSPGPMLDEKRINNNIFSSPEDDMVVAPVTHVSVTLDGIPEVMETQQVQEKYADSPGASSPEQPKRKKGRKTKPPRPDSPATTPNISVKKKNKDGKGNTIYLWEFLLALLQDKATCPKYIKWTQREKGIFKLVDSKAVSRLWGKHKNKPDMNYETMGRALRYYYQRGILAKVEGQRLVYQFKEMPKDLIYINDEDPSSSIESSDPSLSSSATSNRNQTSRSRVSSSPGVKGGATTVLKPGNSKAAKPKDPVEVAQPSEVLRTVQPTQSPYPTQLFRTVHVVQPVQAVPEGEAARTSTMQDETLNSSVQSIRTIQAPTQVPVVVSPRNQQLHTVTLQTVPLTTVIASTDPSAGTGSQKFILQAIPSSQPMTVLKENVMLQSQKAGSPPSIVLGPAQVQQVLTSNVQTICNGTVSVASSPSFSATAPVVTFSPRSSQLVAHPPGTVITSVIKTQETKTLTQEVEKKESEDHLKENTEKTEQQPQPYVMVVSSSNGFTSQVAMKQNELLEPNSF
Method in brief: as §1

EHF = target: T5, EHF (Homo sapiens, UniProt Q9NZC4 1-300)
T5 sequence: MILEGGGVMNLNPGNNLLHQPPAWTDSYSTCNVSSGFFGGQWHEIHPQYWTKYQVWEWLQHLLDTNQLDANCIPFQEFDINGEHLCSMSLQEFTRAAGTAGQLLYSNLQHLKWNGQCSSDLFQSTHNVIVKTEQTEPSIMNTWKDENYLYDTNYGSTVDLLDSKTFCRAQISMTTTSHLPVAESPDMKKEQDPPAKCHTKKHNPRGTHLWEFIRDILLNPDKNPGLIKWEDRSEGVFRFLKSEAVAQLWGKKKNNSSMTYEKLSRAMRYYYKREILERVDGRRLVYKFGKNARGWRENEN
Method in brief: as §1

SPI1 = SPI1 (Homo sapiens, UniProt P17947 1-270)
Method in brief: as §1

ETV5 = ETV5 (Homo sapiens, UniProt P41161 1-510)
Chain of ETV5 (P41161 whole entry): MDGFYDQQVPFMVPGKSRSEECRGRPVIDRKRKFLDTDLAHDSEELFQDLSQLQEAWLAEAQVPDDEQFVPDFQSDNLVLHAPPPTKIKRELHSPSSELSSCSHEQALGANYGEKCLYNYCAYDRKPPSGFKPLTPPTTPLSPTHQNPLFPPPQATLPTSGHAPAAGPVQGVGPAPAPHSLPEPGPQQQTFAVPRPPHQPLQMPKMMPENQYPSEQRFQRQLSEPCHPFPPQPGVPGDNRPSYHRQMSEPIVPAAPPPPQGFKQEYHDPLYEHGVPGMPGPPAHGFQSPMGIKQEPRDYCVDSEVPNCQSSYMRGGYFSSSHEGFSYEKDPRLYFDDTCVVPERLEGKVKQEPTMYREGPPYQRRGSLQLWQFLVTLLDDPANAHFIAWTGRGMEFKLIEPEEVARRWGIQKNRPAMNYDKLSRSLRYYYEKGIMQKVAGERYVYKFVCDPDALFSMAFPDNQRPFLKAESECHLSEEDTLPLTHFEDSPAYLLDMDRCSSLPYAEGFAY
Method in brief: as §1

ELF4 = ELF4 (Homo sapiens, UniProt Q99607 1-663)
Chain of ELF4 (Q99607 whole entry): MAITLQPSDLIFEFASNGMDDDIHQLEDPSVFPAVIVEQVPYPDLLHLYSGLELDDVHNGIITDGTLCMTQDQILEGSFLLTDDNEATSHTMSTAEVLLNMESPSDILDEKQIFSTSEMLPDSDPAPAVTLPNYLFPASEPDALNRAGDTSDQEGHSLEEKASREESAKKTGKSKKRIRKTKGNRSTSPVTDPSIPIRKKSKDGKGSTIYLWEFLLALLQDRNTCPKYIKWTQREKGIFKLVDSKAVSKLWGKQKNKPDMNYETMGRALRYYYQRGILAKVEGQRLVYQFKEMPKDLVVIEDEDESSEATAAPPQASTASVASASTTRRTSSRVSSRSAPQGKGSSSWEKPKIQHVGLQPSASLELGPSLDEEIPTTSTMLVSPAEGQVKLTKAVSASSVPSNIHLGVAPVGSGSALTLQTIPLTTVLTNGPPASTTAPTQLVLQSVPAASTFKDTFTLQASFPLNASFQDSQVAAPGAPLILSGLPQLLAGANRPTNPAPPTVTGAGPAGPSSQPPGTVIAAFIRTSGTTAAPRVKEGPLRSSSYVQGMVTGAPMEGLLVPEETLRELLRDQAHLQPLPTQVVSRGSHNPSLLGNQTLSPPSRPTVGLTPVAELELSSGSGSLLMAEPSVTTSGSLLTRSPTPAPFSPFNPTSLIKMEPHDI
Method in brief: as §1

ETV2 = target: T6, ETV2 (Homo sapiens, UniProt O00321 1-342)
T6 sequence: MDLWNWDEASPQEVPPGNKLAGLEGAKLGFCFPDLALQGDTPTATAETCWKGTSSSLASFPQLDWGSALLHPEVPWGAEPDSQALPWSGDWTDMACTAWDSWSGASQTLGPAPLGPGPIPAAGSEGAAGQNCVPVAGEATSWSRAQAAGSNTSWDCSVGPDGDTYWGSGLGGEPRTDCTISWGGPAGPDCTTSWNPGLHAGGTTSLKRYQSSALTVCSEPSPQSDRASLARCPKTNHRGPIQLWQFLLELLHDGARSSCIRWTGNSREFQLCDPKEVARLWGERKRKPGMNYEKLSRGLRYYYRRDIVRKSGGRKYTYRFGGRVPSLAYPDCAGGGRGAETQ
Method in brief: as §1

ELF3 = target: T7, ELF3 (Homo sapiens, UniProt P78545 1-371)
T7 sequence: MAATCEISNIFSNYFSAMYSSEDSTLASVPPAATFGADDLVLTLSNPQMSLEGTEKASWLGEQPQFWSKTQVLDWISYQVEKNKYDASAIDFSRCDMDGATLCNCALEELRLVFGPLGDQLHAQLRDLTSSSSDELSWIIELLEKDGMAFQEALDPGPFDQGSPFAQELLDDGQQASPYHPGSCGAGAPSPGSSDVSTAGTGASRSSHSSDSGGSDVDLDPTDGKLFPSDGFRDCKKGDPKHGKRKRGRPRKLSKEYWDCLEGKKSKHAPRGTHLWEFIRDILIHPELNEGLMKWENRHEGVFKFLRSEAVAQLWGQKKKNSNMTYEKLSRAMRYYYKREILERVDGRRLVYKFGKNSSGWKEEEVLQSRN
Method in brief: as §1

ETV1 = ETV1 (Homo sapiens, UniProt P50549 1-477)
Chain of ETV1 (P50549 whole entry): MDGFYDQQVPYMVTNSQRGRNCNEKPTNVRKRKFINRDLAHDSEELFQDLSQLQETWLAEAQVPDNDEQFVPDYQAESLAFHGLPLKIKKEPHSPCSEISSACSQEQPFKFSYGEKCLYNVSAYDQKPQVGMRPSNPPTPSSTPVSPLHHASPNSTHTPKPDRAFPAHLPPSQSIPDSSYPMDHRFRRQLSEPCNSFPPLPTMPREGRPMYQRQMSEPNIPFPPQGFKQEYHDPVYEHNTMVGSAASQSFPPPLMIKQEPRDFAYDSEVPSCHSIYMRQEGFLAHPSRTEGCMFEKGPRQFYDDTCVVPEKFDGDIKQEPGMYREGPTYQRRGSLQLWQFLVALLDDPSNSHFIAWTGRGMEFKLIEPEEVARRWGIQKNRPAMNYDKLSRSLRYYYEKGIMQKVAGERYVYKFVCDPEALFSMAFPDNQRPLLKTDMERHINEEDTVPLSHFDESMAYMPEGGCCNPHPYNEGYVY
Method in brief: as §1

ERF = target: T8, ERF (Homo sapiens, UniProt P50548 1-548)
T8 sequence: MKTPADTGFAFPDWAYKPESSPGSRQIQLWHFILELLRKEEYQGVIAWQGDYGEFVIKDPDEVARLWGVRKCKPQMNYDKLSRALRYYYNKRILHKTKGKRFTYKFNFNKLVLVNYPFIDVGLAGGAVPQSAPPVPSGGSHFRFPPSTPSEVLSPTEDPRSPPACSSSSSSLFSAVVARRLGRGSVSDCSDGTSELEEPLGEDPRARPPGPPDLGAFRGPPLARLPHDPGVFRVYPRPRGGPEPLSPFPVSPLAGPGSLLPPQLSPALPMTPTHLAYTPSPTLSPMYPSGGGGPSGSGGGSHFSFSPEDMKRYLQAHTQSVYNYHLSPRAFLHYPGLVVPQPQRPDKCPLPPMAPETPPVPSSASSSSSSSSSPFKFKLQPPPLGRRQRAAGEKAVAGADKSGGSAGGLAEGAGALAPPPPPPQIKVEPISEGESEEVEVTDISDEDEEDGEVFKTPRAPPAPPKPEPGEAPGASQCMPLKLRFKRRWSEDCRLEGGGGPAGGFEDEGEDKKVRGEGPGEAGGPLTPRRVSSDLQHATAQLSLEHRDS
Method in brief: as §1

ETV3L = target: T9, ETV3L (Homo sapiens, UniProt Q6ZN32 1-361)
T9 sequence: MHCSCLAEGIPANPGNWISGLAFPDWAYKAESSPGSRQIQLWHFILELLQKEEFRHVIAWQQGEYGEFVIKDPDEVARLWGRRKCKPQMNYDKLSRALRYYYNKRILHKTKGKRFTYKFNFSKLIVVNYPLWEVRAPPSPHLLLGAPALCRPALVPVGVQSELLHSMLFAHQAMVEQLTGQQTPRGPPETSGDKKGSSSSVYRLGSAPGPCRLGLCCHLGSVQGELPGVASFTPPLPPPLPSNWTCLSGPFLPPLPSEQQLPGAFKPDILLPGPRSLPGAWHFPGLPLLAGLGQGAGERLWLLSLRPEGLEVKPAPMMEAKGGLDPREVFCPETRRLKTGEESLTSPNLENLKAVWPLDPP
Method in brief: as §1

ETS2 = target: T10, ETS2 (Homo sapiens, UniProt P15036 1-469)
T10 sequence: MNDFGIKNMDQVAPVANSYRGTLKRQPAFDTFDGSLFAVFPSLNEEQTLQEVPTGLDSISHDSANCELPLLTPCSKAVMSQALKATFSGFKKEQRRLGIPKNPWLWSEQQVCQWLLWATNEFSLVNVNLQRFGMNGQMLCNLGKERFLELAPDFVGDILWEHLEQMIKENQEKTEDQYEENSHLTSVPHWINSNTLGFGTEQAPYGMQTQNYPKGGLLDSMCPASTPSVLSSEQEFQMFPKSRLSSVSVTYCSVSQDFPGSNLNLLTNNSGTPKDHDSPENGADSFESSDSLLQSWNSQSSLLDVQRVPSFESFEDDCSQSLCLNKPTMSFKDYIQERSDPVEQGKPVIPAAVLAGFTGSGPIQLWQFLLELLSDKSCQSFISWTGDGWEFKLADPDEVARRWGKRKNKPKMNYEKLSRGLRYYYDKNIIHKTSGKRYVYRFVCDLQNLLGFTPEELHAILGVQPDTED
Method in brief: as §1

ETV7 = target: T11, ETV7 (Homo sapiens, UniProt Q9Y603 1-341)
T11 sequence: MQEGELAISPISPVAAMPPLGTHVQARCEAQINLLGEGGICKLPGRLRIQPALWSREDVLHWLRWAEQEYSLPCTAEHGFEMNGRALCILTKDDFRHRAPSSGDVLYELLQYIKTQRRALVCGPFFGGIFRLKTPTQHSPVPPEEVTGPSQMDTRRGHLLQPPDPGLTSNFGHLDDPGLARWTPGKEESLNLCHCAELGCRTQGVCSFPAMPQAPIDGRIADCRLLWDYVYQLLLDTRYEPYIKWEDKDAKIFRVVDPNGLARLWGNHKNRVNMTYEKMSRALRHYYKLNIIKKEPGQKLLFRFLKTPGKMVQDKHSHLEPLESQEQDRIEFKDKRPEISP
Method in brief: as §1

ETV3 = target: T12, ETV3 (Homo sapiens, UniProt P41162-2 1-143)
T12 sequence: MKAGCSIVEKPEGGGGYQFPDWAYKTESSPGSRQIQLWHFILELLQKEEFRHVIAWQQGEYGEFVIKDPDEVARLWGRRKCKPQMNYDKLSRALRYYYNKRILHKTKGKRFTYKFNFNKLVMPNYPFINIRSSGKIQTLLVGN
Method in brief: as §1

ETV6 = ETV6 (Homo sapiens, UniProt P41212 1-452)
Chain of ETV6 (P41212 whole entry): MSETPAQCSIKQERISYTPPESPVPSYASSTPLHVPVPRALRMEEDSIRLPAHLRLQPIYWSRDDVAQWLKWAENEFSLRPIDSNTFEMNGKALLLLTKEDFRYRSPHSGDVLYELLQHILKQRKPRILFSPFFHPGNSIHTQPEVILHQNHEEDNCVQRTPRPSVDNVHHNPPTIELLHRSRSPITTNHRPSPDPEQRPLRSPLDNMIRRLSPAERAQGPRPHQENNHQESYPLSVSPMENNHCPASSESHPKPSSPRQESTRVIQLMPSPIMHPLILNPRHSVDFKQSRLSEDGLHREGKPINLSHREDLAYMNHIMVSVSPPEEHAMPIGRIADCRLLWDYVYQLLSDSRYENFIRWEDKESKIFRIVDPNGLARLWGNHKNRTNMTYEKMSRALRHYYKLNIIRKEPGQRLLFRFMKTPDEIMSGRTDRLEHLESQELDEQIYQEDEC
Method in brief: as §1

## TCATGT
FLI1
  binding signal: 1.14 fold enrichment (6-mer frequency, TF over GST control)
ELK1
  binding signal: 1.17 fold enrichment (6-mer frequency, TF over GST control)
GABPA
  binding signal: 1.11 fold enrichment (6-mer frequency, TF over GST control)
ERG
  binding signal: 1.1 fold enrichment (6-mer frequency, TF over GST control)
ELF1
  binding signal: 1.15 fold enrichment (6-mer frequency, TF over GST control)
EHF
  binding signal: 1.02 fold enrichment (6-mer frequency, TF over GST control)
SPI1
  binding signal: 1.15 fold enrichment (6-mer frequency, TF over GST control)
ETV5
  binding signal: 1.16 fold enrichment (6-mer frequency, TF over GST control)
ELF4
  binding signal: 1.1 fold enrichment (6-mer frequency, TF over GST control)
ETV2
  binding signal: 1.15 fold enrichment (6-mer frequency, TF over GST control)
ELF3
  binding signal: 1.04 fold enrichment (6-mer frequency, TF over GST control)
ETV1
  binding signal: 1.27 fold enrichment (6-mer frequency, TF over GST control)
ERF
  binding signal: 1.13 fold enrichment (6-mer frequency, TF over GST control)
ETV3L
  binding signal: 1.15 fold enrichment (6-mer frequency, TF over GST control)
ETS2
  binding signal: 1.11 fold enrichment (6-mer frequency, TF over GST control)
ETV7
  binding signal: 1.15 fold enrichment (6-mer frequency, TF over GST control)
ETV3
  binding signal: 1.14 fold enrichment (6-mer frequency, TF over GST control)
ETV6
  binding signal: 1.08 fold enrichment (6-mer frequency, TF over GST control)
